Assay results as given in PubChem BioAssay (EPA / NIEHS).
Several values for one entry are separate records, joined by “and”; a condition that tells them apart may be missing. Identical values can stand only once. A structure can be active in one record and inactive in another. Activity calls are given as the source filed them. How the source made its calls: active means hit-call score of the fitted dose curve at least 0.9, where 1 is the maximum; inactive means score below 0.9.

What was measured:
Details in all cases: mRNA level, 48 h; actives raise or lower the signal
[1] = read-out: Lipase C (LIPC), LIPC (gene 3990); experiment: LTEA_HepaRG_LIPC: Life Technologies and Expression Analysis (LTEA) Assay for Lipase C (LIPC) using HepaRG (AID 2283514)
How it was run: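 Read-out is LIPC transcript level by TaqMan qRT-PCR, normalized to three housekeeping genes, after 48 h chemical treatment of human HepaRG liver cells. Curves span eight concentrations topping at 100 uM; activity in either direction scored relative to 0.5% DMSO.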

[2] = read-out: Lipoprotein lipase (LPL), LPL (gene 4023); experiment: LTEA_HepaRG_LPL: Life Technologies and Expression Analysis (LTEA) Assay for Lipoprotein lipase (LPL) using HepaRG (AID 2283515)
How it was run: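 Read-out is LPL transcript level by qRT-PCR, normalized to three housekeeping genes and fitted bidirectionally against the DMSO control. Human HepaRG cells received chemicals for 48 h at up to 100 uM.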

[3] = read-out: MicroRNA 122 (MIR122), gene 406906; experiment: LTEA_HepaRG_MIR122: Life Technologies and Expression Analysis (LTEA) Assay for MicroRNA 122 (MIR122) using HepaRG (AID 2283516); further: the transcript read is the microRNA miR-122
How it was run: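 Differentiated human HepaRG cells in serum-free induction medium exposed 48 h to 8 half-log concentrations from 100 uM in 0.5% DMSO, duplicate. MIR122 quantified by Fluidigm TaqMan qRT-PCR, normalised to ACTB, GAPDH, POLR2A; fold change fitted bidirectionally versus DMSO.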

[4] = read-out: matrix metalloproteinase-10 (MMP10), MMP10 (gene 4319); experiment: LTEA_HepaRG_MMP10: Life Technologies and Expression Analysis (LTEA) Assay for matrix metalloproteinase-10 (MMP10) using HepaRG (AID 2283517)
How it was run: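 Gain or loss of MMP10 mRNA is fitted relative to the 0.5% DMSO vehicle. The human hepatic line HepaRG receives a 48-hour serum-free exposure, in duplicate, with a maximum concentration of 100 uM.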

[5] = read-out: MYC, MYC (gene 4609); experiment: LTEA_HepaRG_MYC: Life Technologies and Expression Analysis (LTEA) Assay for MYC using HepaRG (AID 2283518)
How it was run: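 MYC transcript changes, up or down relative to 0.5% DMSO, from TaqMan qRT-PCR normalized to three housekeeping genes. Human HepaRG cultures received chemicals for 48 h at eight half-log concentrations up to 100 uM, in duplicate.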

[6] = read-out: matrix metalloproteinase-3 (MMP3), MMP3 (gene 4314); experiment: LTEA_HepaRG_MMP3: Life Technologies and Expression Analysis (LTEA) Assay for matrix metalloproteinase-3 (MMP3) using HepaRG (AID 2283519)
How it was run: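 HepaRG, human; 48 h dosing, 8 conc. (max 100 uM, half-log), duplicate, 0.5% DMSO. Readout: MMP3 transcript by Fluidigm TaqMan qRT-PCR, ACTB/GAPDH/POLR2A-normalised. Gain or loss fitted vs DMSO.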

[7] = read-out: Protein phosphatase 2A (PPP2R4), PTPA (gene 5524); experiment: LTEA_HepaRG_PPP2R4: Life Technologies and Expression Analysis (LTEA) Assay for Protein phosphatase 2A (PPP2R4) using HepaRG (AID 2283522)
How it was run: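 Differentiated human HepaRG cells in serum-free induction medium were exposed 48 h to 8 concentrations (top 100 µM, half-log steps, duplicate) in 0.5% DMSO. PPP2R4 mRNA was measured by TaqMan qRT-PCR, normalised to ACTB, GAPDH and POLR2A, and fitted bidirectionally versus DMSO.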

[8] = read-out: Phosphatase and tensin (PTEN), PTEN (gene 5728); experiment: LTEA_HepaRG_PTEN: Life Technologies and Expression Analysis (LTEA) Assay for Phosphatase and tensin (PTEN) using HepaRG (AID 2283523)
How it was run: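 Read-out is PTEN transcript level by multiplexed TaqMan qRT-PCR after 48 h chemical treatment of human HepaRG cultures in serum-free induction medium. Concentrations spanned 100 uM downward in half-log steps, 0.5% DMSO throughout; activity fitted in both directions against vehicle.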

[9] = read-out: solute carrier (SLC22A1), SLC22A1 (gene 6580); experiment: LTEA_HepaRG_SLC22A1: Life Technologies and Expression Analysis (LTEA) Assay for solute carrier (SLC22A1) using HepaRG (AID 2283524)
How it was run: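 HepaRG (human liver line), 48 h dosing in serum-free induction medium; 8 conc., half-log down from 100 uM, 0.5% DMSO vehicle, duplicates. Endpoint: SLC22A1 mRNA, qRT-PCR, housekeeping-normalized; gain/loss fit vs DMSO.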

[10] = read-out: Pyruvate Dehydrogenase Kinase 4 (PDK4), PDK4 (gene 5166); experiment: LTEA_HepaRG_PDK4: Life Technologies and Expression Analysis (LTEA) Assay for Pyruvate Dehydrogenase Kinase 4 (PDK4) using HepaRG (AID 2283525)
How it was run: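 In this multiplexed human HepaRG expression assay, cells are treated 48 h with test chemicals across an eight-point range starting at 100 uM. PDK4 mRNA changes, normalized to ACTB/GAPDH/POLR2A, are fitted in both directions relative to vehicle.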

[11] = read-out: NAD(P)H dehydrogenase [quinone] 1 (NQO1), NQO1 (gene 1728); experiment: LTEA_HepaRG_NQO1: Life Technologies and Expression Analysis (LTEA) Assay for NAD(P)H dehydrogenase [quinone] 1 (NQO1) using HepaRG (AID 2283526)
How it was run: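 Differentiated human HepaRG cells in serum-free induction medium, dosed in duplicate for 48 h at 8 half-log concentrations up to 100 uM in 0.5% DMSO. NQO1 mRNA by qRT-PCR normalized to ACTB, GAPDH, POLR2A; bidirectional fit versus DMSO baseline.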

[12] = read-out: Nuclear factor erythroid 2-related factor 2 (Homo sapiens) (UniProt Q16236); experiment: LTEA_HepaRG_NFE2L2: Life Technologies and Expression Analysis (LTEA) Assay for Nuclear factor erythroid 2-related factor 2 (NFE2L2) Transcription Factor using HepaRG (AID 2283527);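 further: TaqMan qRT-PCR transcript level normalised to ACTB GAPDH and POLR2A housekeeping genes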
How it was run: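 Transcript level of NFE2L2 is the read-out, measured by microfluidic TaqMan qRT-PCR and normalized to three housekeeping genes. Human HepaRG cultures received test chemical for 48 h at up to 100 uM in half-log steps. Gain or loss of signal is fitted relative to 0.5% DMSO.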

[13] = read-out: succinate dehydrogenase complex iron sulfur subunit B (SDHB), SDHB (gene 6390); experiment: LTEA_HepaRG_SDHB: Life Technologies and Expression Analysis (LTEA) Assay for succinate dehydrogenase complex iron sulfur subunit B (SDHB) using HepaRG (AID 2283528)
How it was run: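 HepaRG cells (~100,000/well, plated 48 h) exposed in duplicate for 48 h in serum-free induction medium to 8-point half-log series from 100 uM in 0.5% DMSO; mRNA by qRT-PCR normalised to ACTB, GAPDH, POLR2A; bidirectional fit versus DMSO.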

[14] = read-out: Signal transducer and activator of transcription 3 (Homo sapiens) (UniProt P40763); experiment: LTEA_HepaRG_STAT3: Life Technologies and Expression Analysis (LTEA) Assay for Signal transducer and activator of transcription (STAT3) using HepaRG (AID 2283529)
How it was run: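 Read-out is STAT3 mRNA level by qRT-PCR, normalized to three housekeeping genes, in human HepaRG liver cells treated for 48 h. Concentrations ran from 100 uM downward in half-log steps; curves were fitted for gain or loss relative to 0.5% DMSO.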

[15] = read-out: solute carrier (SLCO1B1), SLCO1B1 (gene 10599); experiment: LTEA_HepaRG_SLCO1B1: Life Technologies and Expression Analysis (LTEA) Assay for solute carrier (SLCO1B1) using HepaRG (AID 2283530)
How it was run: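 SLCO1B1 transcript levels were quantified by TaqMan qRT-PCR using three housekeeping genes for normalization. This followed 48 h chemical exposure (100 uM top, half-log, 8 points, 0.5% DMSO) of HepaRG liver cells, with gain or loss fitted relative to DMSO.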

[16] = read-out: sulfotransferase 2A1 (SULT2A1), SULT2A1 (gene 6822); experiment: LTEA_HepaRG_SULT2A1: Life Technologies and Expression Analysis (LTEA) Assay for sulfotransferase 2A1 (SULT2A1) using HepaRG (AID 2283531)
How it was run: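 Expression change of SULT2A1, by qRT-PCR with three housekeeping-gene normalization, was scored bidirectionally versus DMSO. Cells: differentiated HepaRG, dosed in duplicate for 48 h across 8 points, highest 100 µM, half-log dilution, 0.5% DMSO.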

[17] = read-out: Transforming Growth Factor (TGFB1), TGFB1 (gene 7040); experiment: LTEA_HepaRG_TGFB1: Life Technologies and Expression Analysis (LTEA) Assay for Transforming Growth Factor (TGFB1) Transporter using HepaRG (AID 2283533)
How it was run: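 TGFB1 transcript measured by qRT-PCR with normalisation to three housekeeping genes (ACTB, GAPDH, POLR2A); human HepaRG line treated in duplicate for 48 hr with an 8-point series topping at 100 uM, 0.5% DMSO vehicle, bidirectionally fitted.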

[18] = read-out: Nuclear factor NF-kappa-B p105 subunit (Homo sapiens) (UniProt P19838); experiment: LTEA_HepaRG_NFKB1: Life Technologies and Expression Analysis (LTEA) Assay for Nuclear Factor Kappa B Subunit 1 (NFKB1) using HepaRG (AID 2283521)
How it was run: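 Differentiated human HepaRG cells in serum-free induction medium with 0.5% DMSO were exposed for 48 h to eight half-log concentrations, top 100 uM, in duplicate. NFKB1 mRNA measured by Fluidigm TaqMan qRT-PCR, normalised to ACTB, GAPDH and POLR2A; bidirectional fit versus DMSO.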

[19] = read-out: Transforming Growth Factor (TGFA), TGFA (gene 7039); experiment: LTEA_HepaRG_TGFA: Life Technologies and Expression Analysis (LTEA) Assay for Transforming Growth Factor (TGFA) using HepaRG (AID 2283532)
How it was run: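 HepaRG (human liver line), 48 h exposure, 8 conc. half-log down from 100 uM, 0.5% DMSO vehicle, duplicates; serum-free induction medium. TGFA mRNA by TaqMan qRT-PCR, ACTB/GAPDH/POLR2A normalization; gain/loss fit vs DMSO.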

Measured: AC50

Signal transducer and activator of transcription 3 (Homo sapiens), sequence (P40763 whole entry, looked up): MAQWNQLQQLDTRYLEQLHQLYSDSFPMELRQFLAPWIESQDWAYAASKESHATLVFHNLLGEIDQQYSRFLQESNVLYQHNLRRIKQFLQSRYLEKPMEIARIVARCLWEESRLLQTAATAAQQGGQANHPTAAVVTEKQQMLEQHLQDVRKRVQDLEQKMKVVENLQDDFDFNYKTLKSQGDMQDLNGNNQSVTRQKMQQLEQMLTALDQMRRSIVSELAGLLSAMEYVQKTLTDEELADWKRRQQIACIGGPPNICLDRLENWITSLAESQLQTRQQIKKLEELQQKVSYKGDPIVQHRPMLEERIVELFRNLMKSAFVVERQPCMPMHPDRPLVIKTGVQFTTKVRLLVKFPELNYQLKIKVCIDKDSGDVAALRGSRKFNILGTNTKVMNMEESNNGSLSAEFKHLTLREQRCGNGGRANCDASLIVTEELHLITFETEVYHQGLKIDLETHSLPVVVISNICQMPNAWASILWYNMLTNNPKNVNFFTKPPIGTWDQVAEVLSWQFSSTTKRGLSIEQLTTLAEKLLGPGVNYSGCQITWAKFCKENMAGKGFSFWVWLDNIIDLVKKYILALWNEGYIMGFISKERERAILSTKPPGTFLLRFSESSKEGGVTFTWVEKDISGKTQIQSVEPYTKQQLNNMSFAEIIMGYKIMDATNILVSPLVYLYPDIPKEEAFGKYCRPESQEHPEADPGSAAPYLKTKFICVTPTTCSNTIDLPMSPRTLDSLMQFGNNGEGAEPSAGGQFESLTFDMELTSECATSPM
Nuclear factor NF-kappa-B p105 subunit (Homo sapiens), sequence (P19838 whole entry, looked up): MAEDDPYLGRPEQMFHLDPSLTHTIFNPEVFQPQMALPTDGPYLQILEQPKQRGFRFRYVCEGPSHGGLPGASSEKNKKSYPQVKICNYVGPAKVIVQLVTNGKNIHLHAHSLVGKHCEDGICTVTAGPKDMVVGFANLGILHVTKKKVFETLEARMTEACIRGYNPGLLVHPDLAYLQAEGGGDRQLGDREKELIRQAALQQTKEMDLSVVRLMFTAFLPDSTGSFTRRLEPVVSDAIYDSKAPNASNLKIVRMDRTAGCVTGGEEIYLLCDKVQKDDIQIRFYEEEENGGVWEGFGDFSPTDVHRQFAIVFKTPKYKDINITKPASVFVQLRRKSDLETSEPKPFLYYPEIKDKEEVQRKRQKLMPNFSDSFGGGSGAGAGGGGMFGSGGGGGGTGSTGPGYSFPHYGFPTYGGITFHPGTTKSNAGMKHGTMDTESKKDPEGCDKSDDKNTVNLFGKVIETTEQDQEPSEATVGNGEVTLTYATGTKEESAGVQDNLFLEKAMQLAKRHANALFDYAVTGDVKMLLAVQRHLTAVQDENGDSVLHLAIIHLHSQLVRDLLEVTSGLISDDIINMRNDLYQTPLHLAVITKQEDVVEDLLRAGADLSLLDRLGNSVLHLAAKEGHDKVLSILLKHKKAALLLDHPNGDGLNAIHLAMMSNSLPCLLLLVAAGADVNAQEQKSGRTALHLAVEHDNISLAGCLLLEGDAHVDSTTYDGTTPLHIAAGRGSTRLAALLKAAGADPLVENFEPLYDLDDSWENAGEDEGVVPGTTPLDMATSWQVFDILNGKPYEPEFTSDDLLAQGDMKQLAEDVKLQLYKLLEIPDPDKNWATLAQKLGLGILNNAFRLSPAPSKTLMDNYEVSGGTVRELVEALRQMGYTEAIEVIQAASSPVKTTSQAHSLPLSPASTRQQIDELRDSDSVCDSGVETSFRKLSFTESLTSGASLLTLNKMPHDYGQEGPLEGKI
Nuclear factor erythroid 2-related factor 2 (Homo sapiens), sequence (Q16236 whole entry, looked up): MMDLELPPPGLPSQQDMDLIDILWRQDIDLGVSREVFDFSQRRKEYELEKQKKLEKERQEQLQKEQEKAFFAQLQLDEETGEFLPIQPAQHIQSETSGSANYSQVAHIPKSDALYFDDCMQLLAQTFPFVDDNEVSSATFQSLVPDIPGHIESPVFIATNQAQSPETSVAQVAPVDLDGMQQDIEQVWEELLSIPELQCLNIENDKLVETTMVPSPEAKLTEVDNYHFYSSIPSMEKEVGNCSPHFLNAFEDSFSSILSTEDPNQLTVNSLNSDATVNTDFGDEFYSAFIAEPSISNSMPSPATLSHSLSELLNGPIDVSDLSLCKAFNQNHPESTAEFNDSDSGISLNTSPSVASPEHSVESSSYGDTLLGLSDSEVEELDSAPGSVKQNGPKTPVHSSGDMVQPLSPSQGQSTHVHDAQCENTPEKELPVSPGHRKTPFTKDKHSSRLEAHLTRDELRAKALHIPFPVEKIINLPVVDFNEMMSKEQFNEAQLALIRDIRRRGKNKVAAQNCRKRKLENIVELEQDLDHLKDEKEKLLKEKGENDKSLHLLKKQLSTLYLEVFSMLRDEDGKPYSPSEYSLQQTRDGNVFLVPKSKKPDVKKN

CC1=C(C(=O)Nc2ccccc2)SCCO1
active: [1] 39.5 µM | [2] 36.5 µM | [9] 14.2 µM
inactive: [3] | [4] | [5] | [6] | [7] | [8] | [10] | [11] | [12] | [13] | [14] | [15] | [16] | [17]

COC(=O)c1ccccc1C(=O)OC
inactive: [1] | [2] | [3] | [4] | [5] | [6] | [18] | [7] | [8] | [9] | [10] | [11] | [13] | [14] | [15] | [16] | [17]

CCOC(=O)C(Cl)Cc1cc(-n2nc(C)n(C(F)F)c2=O)c(F)cc1Cl (stereo not drawn)
inactive: [2] | [3] | [4] | [5] | [6] | [18] | [7] | [8] | [9] | [10] | [11] | [12] | [13] | [14] | [15] | [16] | [17]

CCOP(=S)(OCC)SCn1c(=O)oc2cc(Cl)ccc21
inactive: [1] | [3] | [4] | [5] | [6] | [7] | [8] | [9] | [10] | [11] | [13] | [14] | [15] | [16] | [19] | [17]

CO/C=C(/C(=O)OC)c1ccccc1Oc1cc(Oc2ccccc2C#N)ncn1
inactive: [7] | [8] | [10] | [11] | [13] | [14] | [17]
active: [1] 80.8 µM and 75.3 µM and 71.2 µM | [2] 82.4 µM and 82.1 µM and 85.2 µM | [3] 72 µM and 83.7 µM and 74.3 µM | [4] 81 µM and 66.5 µM and 34.6 µM | [5] 77.8 µM and 90 µM and 90.3 µM | [6] 83.2 µM and 79.1 µM and 78.9 µM | [9] 78 µM and 70.5 µM and 68.7 µM | [10] 18.6 µM | [15] 76.2 µM and 72.9 µM and 75.6 µM | [16] 80.9 µM and 81.2 µM and 94.4 µM | [19] 84.4 µM and 81.8 µM and 84.8 µM

CCNc1nc(Cl)nc(NC(C)C)n1
inactive: [1] | [2] | [3] | [4] | [5] | [6] | [18] | [7] | [8] | [9] | [10] | [11] | [13] | [14] | [15] | [16] | [17]

CC(C)(C)c1ccc(CSc2cnn(C(C)(C)C)c(=O)c2Cl)cc1
active: [1] 2.82 µM | [2] 2.25 µM | [3] 22.8 µM | [4] 18.1 µM | [5] 2.84 µM | [7] 1.84 µM | [9] 2.71 µM | [10] 9.92 µM | [13] 1.54 µM | [15] 2.34 µM | [16] 22.7 µM
inactive: [6] | [8] | [11] | [14] | [17]
